What was measured:
Assay in all cases: log2 ratio of Biotin-Ahx-Ub-VS probe labelling (fragment/DMSO); higher = less target engagement (more negative = stronger competition), active = hit call of the paper (q ≤ 0.05, log2 ratio ≤ -1)
Settings in all cases: compound concentration: 200 uM; treatment time: 3 h
[1] = target: T1, USP42 (UniProt Q9H9J4)
T1 sequence (whole entry): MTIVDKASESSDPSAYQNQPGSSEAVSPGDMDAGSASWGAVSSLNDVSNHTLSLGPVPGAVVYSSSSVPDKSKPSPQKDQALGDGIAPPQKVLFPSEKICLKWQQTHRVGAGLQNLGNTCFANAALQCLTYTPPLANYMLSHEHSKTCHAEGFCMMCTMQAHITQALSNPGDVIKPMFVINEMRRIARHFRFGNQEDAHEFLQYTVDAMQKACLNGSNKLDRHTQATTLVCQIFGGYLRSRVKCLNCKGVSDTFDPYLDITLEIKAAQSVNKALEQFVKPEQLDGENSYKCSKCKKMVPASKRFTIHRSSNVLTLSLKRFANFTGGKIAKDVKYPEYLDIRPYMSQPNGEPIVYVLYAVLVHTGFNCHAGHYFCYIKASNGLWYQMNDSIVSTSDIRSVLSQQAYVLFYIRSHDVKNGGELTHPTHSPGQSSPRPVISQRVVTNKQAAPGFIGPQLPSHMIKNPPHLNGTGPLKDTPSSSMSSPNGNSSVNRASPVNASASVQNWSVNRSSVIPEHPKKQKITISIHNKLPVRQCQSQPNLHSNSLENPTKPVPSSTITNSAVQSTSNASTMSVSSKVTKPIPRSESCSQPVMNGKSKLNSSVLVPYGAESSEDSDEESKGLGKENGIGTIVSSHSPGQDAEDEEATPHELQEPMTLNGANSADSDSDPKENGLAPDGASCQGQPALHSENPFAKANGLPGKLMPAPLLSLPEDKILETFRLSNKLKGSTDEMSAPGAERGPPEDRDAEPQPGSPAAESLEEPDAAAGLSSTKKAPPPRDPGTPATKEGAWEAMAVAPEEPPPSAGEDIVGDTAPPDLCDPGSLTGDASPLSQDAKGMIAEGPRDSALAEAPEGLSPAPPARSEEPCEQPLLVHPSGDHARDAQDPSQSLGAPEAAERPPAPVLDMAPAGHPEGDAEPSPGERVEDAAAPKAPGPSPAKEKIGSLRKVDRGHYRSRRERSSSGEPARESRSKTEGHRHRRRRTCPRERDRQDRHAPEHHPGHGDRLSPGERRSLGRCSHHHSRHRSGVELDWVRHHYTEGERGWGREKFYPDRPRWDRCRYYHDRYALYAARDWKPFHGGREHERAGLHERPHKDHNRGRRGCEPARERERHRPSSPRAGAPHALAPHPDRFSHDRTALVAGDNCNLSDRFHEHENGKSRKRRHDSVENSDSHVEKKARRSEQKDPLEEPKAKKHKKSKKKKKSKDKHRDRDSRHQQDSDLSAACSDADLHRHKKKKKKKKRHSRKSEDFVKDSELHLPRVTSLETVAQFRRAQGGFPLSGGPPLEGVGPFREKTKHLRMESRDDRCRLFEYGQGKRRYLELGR
Procedure, shortened: (§1)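 Each value is an average log2 ratio of fragment to vehicle, tested by unpaired t-test. The underlying Spectronaut label-free quantities were global-median-normalised, and only proteins with ≥2 unique peptides were included. Triplicate HEK293T lysate samples (495 µg) were exposed to fragment at 200 µM or vehicle for 3 h, then to Biotin-Ahx-Ub-VS at 0.5 µM final for 1 h, before NeutrAvidin enrichment of labelled DUBs, LysC and trypsin digestion, and diaPASEF LC-MS/MS.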

[2] = target: USP46 (UniProt P62068)
Sequence of USP46 (P62068 whole entry): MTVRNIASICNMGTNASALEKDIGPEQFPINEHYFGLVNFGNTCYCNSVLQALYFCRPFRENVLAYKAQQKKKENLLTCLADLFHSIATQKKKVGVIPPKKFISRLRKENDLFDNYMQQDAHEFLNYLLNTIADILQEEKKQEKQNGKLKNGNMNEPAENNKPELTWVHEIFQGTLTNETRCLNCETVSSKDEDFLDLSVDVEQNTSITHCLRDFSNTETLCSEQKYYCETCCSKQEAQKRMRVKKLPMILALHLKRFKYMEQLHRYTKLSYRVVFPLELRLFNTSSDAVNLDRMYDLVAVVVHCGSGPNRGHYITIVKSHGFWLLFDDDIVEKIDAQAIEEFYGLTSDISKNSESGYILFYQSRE
Procedure, shortened: as §1

[3] = target: T2, USP47 (UniProt Q96K76)
T2 sequence (whole entry): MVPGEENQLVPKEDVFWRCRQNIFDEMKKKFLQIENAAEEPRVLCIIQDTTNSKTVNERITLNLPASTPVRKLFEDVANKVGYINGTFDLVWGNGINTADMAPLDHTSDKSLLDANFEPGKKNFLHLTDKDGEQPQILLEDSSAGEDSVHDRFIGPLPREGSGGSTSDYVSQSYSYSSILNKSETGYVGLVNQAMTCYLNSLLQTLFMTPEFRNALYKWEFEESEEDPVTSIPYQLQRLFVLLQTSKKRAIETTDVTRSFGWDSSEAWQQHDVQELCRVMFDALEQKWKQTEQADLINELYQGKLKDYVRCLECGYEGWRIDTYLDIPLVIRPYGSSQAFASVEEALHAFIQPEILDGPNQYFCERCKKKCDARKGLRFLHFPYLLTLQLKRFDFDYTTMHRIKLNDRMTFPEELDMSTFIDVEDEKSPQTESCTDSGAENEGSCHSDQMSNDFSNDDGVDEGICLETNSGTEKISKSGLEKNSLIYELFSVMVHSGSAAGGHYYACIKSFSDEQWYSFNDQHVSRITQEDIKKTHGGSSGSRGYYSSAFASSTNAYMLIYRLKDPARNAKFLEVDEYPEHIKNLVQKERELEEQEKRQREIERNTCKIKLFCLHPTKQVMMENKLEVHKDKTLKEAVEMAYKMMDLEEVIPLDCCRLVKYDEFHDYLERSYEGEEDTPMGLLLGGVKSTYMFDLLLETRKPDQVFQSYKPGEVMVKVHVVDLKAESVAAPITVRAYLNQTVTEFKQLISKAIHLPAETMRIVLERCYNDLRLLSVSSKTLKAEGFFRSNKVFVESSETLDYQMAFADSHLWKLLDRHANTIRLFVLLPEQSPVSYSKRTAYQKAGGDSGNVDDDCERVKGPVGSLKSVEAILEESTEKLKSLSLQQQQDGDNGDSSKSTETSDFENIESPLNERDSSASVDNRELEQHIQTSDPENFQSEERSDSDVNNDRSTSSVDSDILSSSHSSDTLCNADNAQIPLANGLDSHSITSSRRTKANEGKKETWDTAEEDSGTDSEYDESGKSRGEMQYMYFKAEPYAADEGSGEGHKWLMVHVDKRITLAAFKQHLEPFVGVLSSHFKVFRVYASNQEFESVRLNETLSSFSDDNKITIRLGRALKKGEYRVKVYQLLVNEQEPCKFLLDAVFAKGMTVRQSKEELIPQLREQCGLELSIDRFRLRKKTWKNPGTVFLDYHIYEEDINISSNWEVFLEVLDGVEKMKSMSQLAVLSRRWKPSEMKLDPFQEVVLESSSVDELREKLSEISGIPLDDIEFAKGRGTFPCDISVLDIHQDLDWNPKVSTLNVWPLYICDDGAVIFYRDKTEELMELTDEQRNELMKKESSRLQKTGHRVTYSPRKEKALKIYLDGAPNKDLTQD
Procedure, shortened: as §1

[4] = target: T3, USP48 (UniProt Q86UV5)
T3 sequence (whole entry): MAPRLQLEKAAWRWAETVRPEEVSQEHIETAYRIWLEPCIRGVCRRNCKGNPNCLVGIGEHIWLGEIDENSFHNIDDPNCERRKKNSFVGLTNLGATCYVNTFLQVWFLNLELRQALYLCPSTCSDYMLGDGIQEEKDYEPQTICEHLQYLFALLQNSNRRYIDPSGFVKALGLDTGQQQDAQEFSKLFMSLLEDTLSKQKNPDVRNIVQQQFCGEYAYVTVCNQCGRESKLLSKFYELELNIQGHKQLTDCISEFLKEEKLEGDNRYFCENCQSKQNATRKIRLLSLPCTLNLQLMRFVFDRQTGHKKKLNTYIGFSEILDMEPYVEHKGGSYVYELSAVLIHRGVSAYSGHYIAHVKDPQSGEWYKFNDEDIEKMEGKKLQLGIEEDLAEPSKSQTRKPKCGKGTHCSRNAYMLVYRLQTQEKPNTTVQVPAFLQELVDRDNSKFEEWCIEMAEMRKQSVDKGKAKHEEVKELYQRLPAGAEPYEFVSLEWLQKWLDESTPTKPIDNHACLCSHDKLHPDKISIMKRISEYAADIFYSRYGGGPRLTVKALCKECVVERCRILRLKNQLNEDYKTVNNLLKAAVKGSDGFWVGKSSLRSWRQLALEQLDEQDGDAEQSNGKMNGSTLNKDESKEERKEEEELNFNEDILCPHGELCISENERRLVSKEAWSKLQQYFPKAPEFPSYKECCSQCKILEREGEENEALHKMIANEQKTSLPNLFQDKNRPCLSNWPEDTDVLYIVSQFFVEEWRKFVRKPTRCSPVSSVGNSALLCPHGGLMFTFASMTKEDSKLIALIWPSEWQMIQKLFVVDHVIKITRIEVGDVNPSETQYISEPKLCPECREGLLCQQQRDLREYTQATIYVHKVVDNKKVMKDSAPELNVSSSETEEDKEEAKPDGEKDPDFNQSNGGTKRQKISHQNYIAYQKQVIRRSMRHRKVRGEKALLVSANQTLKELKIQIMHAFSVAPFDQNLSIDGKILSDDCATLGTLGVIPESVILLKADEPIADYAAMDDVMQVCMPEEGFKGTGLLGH
Procedure, shortened: as §1

[5] = target: T4, USP5 (UniProt P45974)
T4 sequence (whole entry): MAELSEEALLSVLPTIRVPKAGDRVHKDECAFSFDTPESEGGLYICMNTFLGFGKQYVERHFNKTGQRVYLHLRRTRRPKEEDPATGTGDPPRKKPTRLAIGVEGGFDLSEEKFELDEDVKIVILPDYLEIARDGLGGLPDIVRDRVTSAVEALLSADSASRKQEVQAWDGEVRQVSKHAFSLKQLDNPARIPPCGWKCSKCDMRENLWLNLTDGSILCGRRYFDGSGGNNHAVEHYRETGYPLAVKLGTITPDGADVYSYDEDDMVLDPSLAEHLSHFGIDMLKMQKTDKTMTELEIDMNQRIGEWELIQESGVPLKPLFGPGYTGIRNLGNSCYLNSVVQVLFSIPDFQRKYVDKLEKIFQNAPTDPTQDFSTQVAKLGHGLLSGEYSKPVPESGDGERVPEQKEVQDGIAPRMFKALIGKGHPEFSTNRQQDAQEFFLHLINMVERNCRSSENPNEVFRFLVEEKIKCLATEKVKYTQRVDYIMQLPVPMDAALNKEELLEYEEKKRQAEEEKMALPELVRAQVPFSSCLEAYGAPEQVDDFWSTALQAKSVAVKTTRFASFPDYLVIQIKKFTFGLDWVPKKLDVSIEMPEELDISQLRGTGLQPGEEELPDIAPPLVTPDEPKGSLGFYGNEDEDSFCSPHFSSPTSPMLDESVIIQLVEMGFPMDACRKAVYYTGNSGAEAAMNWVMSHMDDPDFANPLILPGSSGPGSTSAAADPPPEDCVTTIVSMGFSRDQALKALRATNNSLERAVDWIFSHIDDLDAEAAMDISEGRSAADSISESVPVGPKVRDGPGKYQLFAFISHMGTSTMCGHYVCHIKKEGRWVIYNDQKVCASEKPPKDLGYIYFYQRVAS
Procedure, shortened: as §1

[6] = target: USP54 (UniProt Q70EL1)
Sequence of USP54 (Q70EL1 whole entry): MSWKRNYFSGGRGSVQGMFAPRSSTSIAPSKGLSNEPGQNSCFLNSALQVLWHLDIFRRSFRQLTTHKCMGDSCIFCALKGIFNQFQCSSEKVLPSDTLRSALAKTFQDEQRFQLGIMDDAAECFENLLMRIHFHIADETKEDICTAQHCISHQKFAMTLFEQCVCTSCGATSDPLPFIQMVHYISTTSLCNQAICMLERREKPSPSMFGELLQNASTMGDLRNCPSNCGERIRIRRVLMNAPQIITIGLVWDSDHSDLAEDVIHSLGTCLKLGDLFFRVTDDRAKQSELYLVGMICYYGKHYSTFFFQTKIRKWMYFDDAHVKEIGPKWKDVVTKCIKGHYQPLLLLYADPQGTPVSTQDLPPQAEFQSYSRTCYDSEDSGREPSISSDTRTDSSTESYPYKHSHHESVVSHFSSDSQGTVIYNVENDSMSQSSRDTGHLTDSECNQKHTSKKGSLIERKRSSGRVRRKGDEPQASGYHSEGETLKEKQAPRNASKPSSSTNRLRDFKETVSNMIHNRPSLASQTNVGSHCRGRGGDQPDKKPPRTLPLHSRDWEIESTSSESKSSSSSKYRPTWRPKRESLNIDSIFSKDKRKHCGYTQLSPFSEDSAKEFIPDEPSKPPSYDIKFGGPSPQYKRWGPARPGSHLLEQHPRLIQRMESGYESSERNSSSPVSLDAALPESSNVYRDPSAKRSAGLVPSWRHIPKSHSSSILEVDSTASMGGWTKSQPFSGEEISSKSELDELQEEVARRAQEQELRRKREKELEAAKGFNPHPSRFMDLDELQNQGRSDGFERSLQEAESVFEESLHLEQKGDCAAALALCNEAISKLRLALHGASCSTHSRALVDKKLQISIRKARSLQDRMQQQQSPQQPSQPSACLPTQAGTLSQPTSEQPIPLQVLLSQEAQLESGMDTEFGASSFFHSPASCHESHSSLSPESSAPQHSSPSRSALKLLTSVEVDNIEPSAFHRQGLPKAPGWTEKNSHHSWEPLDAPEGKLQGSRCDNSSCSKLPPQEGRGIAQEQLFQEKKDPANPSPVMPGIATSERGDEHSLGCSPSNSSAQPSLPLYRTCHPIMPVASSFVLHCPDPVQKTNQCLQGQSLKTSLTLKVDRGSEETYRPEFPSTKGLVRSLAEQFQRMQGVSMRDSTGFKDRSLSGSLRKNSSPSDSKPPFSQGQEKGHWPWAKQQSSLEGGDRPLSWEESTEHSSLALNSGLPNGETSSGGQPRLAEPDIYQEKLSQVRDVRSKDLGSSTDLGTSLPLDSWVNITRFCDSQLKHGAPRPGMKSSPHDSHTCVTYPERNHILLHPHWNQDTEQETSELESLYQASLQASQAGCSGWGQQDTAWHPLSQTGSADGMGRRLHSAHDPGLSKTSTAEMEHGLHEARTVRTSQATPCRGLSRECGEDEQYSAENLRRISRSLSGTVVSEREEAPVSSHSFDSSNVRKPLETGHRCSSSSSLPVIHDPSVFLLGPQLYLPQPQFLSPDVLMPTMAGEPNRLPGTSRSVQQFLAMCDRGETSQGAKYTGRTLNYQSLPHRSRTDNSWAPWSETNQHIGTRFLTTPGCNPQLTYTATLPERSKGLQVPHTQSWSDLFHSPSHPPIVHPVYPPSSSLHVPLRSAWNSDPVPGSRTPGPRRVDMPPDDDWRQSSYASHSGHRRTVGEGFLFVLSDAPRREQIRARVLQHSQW
Procedure, shortened: as §1

[7] = target: USP7 (UniProt Q93009)
Procedure, shortened: as §1

[8] = target: T5, USP8 (UniProt P40818)
T5 sequence (whole entry): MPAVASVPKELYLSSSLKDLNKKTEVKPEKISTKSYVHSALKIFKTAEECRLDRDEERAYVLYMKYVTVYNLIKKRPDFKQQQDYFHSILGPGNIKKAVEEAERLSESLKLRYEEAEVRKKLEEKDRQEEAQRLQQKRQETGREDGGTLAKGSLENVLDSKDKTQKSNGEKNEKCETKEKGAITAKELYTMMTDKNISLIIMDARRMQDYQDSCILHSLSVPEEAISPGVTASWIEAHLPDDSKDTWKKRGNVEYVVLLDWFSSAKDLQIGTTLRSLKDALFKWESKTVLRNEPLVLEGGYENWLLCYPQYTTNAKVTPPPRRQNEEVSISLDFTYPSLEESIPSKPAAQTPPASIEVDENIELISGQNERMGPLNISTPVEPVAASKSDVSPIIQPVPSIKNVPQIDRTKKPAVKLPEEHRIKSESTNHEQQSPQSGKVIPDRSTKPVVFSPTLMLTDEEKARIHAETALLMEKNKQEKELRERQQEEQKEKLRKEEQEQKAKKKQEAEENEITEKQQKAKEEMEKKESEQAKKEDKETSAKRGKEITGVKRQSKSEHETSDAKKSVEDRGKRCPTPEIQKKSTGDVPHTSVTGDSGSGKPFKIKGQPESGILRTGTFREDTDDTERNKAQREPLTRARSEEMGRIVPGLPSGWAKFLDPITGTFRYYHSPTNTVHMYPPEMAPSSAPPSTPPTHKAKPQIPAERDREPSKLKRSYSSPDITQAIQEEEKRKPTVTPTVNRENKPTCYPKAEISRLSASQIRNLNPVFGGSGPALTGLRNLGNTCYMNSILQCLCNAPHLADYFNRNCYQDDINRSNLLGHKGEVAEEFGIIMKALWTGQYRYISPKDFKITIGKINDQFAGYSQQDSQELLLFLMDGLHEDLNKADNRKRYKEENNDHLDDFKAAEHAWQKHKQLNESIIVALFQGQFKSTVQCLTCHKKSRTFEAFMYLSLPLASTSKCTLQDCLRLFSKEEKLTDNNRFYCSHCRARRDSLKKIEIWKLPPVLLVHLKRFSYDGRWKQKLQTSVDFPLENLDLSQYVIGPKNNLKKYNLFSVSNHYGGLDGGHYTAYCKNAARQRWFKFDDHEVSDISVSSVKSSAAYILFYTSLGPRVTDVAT
Procedure, shortened: as §1

[9] = target: USP9X (UniProt Q93008)
Sequence of USP9X (Q93008 whole entry): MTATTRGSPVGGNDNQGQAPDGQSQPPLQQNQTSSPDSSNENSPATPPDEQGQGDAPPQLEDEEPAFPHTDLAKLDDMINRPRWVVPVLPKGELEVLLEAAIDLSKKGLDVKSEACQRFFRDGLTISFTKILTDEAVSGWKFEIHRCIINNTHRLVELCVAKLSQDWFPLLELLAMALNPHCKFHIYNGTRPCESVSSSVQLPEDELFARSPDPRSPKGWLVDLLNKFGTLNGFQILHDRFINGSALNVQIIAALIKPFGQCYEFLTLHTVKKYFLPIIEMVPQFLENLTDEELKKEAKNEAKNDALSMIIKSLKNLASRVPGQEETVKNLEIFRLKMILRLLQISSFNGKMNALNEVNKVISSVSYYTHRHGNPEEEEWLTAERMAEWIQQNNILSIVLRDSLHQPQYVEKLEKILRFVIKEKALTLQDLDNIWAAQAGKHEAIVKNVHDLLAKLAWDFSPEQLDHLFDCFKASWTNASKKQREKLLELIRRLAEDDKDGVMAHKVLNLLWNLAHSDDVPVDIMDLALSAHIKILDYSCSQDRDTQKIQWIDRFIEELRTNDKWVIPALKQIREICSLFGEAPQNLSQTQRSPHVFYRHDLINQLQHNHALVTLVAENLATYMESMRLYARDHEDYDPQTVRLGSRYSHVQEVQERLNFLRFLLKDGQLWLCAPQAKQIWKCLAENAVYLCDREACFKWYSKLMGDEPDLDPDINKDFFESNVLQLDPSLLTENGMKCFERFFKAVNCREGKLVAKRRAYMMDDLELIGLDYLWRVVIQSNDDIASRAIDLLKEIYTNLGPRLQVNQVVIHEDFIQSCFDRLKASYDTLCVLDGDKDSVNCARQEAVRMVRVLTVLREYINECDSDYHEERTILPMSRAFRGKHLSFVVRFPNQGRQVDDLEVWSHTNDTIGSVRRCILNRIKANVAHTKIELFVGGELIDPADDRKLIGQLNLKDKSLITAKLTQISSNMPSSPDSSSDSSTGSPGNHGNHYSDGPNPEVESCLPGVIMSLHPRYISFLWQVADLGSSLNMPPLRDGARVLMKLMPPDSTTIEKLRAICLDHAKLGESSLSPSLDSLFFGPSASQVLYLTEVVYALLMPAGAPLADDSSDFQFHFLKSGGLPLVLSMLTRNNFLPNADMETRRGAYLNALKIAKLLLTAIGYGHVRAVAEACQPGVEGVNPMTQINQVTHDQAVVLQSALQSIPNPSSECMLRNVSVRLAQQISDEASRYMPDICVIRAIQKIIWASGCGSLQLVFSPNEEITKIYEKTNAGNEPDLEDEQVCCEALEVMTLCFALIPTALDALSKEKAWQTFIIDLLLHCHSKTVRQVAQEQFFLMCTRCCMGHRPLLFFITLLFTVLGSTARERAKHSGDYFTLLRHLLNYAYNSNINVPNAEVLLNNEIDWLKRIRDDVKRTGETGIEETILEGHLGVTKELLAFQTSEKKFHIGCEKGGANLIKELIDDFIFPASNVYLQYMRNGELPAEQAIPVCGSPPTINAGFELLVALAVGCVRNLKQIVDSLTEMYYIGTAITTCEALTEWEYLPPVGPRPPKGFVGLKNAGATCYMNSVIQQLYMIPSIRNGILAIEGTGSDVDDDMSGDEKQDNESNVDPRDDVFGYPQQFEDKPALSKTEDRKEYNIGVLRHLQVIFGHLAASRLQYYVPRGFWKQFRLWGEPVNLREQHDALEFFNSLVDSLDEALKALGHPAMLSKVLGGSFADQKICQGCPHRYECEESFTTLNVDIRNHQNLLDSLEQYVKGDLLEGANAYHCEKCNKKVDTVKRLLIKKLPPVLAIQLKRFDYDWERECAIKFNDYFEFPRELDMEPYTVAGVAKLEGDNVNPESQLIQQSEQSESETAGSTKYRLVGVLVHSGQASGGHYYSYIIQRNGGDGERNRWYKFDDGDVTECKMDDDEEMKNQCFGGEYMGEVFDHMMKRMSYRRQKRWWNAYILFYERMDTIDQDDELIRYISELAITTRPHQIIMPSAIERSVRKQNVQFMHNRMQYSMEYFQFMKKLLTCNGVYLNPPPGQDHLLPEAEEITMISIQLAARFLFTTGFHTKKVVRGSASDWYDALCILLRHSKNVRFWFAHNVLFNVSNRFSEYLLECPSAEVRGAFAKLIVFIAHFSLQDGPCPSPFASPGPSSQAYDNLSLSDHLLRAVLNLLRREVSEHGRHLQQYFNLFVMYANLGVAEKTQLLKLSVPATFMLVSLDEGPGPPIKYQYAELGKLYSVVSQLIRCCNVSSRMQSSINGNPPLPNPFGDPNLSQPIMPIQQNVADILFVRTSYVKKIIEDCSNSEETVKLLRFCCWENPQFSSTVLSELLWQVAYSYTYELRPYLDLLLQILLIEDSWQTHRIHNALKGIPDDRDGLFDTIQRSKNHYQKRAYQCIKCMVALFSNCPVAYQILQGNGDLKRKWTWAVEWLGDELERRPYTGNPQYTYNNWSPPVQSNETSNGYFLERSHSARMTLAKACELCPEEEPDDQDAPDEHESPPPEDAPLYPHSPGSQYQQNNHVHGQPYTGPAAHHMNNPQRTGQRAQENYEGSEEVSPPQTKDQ
Procedure, shortened: as §1

[10] = target: UniProt O00487
Sequence of UniProt O00487 (O00487 whole entry): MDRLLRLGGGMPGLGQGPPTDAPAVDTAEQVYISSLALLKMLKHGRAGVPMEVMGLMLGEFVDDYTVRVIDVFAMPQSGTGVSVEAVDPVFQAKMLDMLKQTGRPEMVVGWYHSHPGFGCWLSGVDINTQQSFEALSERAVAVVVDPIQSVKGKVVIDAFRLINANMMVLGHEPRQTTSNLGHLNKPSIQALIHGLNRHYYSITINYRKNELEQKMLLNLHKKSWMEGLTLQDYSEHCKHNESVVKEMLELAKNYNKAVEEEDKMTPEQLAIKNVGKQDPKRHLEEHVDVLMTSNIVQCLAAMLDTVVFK
Procedure, shortened: as §1

Measured: log2 ratio of Biotin-Ahx-Ub-VS probe labelling

CN(Cc1nc2ccccc2[nH]1)C(=O)CCl.Cl
active: [4] -1.14 | [7] -1.36
inactive: [1] 0.698 | [2] -0.254 | [3] -0.178 | [5] 0.118 | [6] -0.517 | [8] -0.0998 | [9] -0.057 | [10] -0.00224
